This note sets out measurements from PubChem BioAssay AID720542 (National Center for Advancing Translational Sciences (NCATS), 2013).

The whole screen tested about 360,000 compounds, of which about 740 (0.21%) were called active. About 2% were inconclusive and are not listed. The call rests on the fitted dose curve; in most records, active means well fitted inhibition curve with a large enough effect; inconclusive means small, poorly fitted or top-dose-only effect; inactive means no such curve, though single readings can be large or run the other way. The list comes from a sample in which actives are over-represented; it also holds similar structures and randomly drawn compounds. Entries that show only a call come without a potency.
Potency means the concentration at half of the fitted maximal effect.

This experiment has as its system Plasmodium falciparum AMA1 (3D7) - RON2 peptide interaction. The experiment in a line: qHTS for Inhibitors of AMA1-RON; Towards Development of Antimalarial Drug Lead: Primary Screen. Further: nearly all actives have a fitted effect of over 45% in size. The following applies: AlphaScreen AMA1-biotinylated RON2 peptide binding; series mostly up to 58.2 µM. The source says: Plasmodium, the causative agent of malaria, is one of the world's deadliest parasitic diseases. Currently there is no vaccine available and there is widespread resistance to common anti-malarial drugs. This warrants novel, alternative approaches for developing improved therapy. During infection, one such essential interaction is between two parasite proteins, the apical membrane antigen1 (AMA1) that is translocated onto the merozoite surface and the rhoptry neck protein 2 (RON2), which is transferred to the red blood cells (RBC) membrane during invasion (Besteiro et.al., 2009). Recently, the Miller lab has shown that the interaction between AMA1 and RON2 is essential for junction formation of the parasite with the host cell (Srinivasan et.al., 2011). The binding of the RON2 peptide to the hydrophobic pocket in AMA triggers the formation of the moving junction which provides a firm anchor for the parasite to pull itself into the RBC using its actin-myosin motor; an irreversible step that commits the parasite for invasion. Only one AMA1 and RON2 genes exists in Plasmodium and there are no alternate pathways. Moreover, the region corresponding to RON2 peptide is conserved in all P. falciparum isolates for which sequences are available. The key residues in the AMA1 hydrophobic pocket that binds RON2 are also conserved and indicate a functional constraint governing this essential step in invasion since a short RON2 peptide (RON2L) corresponding to the binding region on AMA1 is sufficient to compete with the native RON2 protein and inhibits invasion (Tonkin et.al, 2011). Therefore, developing small molecule inhibitors of this interaction offers a promising target opening a new arena for anti-malarial therapeutics drug design.
In collaboration with the Miller lab, a quantitative High Throughput Screen using the AlphScreen technology was developed using a recombinant his-tagged AMA1 and a biotinylated RON2 peptide. This fluorescent screen was assayed against the NIH Molecular Libraries Small Molecule Repository (MLSMR). Inhibition of this protein-protein interaction is the desired outcome of this assay. However, due the limitations of this AlphaScreen assay, a large number of artifacts were observed. An AlphaScreen counterscreen was run to identify the true inhibitors, triage compound activity, and weed out false positives.
NIH Chemical Genomics Center [NCGC]
NIH Molecular Libraries Probe Centers Network [MLPCN]
Assay Submitter (PI): Louis Miller, National Institute of Allergy and Infectious Disease (NIAID)
Two microliters of his-tagged AMA1 3D7 allele protein (final concentration 25 nM) was dispensed into a 1,536-well assay plate. Small molecules and positive control peptides were pin-transferred (23 nL or 46 nL) via Kalypsys pin-tool equipped with a 1,536-pin array, resulting in final compound and peptide concentration ranges of 91.5 nM - 57.2 µM, and 15.6 nM - 2.00 µM, respectively. Unlabeled RON2 peptide or R1 peptide ([…]) that specifically binds the 3D7 AMA1 was used as a positive control that inhibited the binding of RON2L to AMA1. After 15 minutes incubation, 1 uL of biotinylated RON2 peptide (final concentration 25 nM) or buffer were dispensed and the assay plate was incubated for an additional 30 minutes at room temperature and protected from light. This was followed by an addition of 1 uL mixture of donor and acceptor beads (10 ug/mL final concentrations for each). The plates were incubated for 30 min at room temperature and read using the EnVision(R) plate reader (PerkinElmer). Maximum inhibition response was normalized to the positive control signal while no inhibition response was normalized to the DMSO treated wells.
On the technique in general: qHTS replaces the single test concentration by a dilution series.
Take `CCOc1cc(C(=O)N(Cc2ccccc2)c2ccc(C)cc2)ccc1OCC(=O)N1CCOCC1`: the Potency entry was “inactive”.

Take `c1ccc(CCC2=NCCn3cccc32)cc1`: the Potency result was “inactive”.

In the case of `CCOC(=O)N1CCN(C(=O)COCc2cc(-c3ccc4c(c3)OCO4)on2)CC1`, the Potency result is “inactive”.

In the case of `COC(=O)c1c(NC(=O)C(=O)N2CCCCC2)sc2c1CC(C)(C)OC2`, the Potency entry is “inactive”.

Take `CC(c1ccco1)N(C(=O)COc1ccccc1[N+](=O)[O-])c1ccccn1` (stereo not drawn): the Potency result is “inactive”.

`COc1cc(Cl)c(C)cc1NC(=O)CSc1nnc(-c2ccco2)n1CC(C)C`: the Potency entry is “inactive”.

For `CC(C)NC(=S)NN=C1CCCCCCCCCCC1`, the Potency entry was “inactive”.

Consider `CN(C)/C=C(/C(=O)c1ccc(Cl)c(Cl)c1)c1nnnn1-c1ccccc1`, for which the Potency entry was “inactive”.

Regarding `O=C(Nc1cccc(S(=O)(=O)NC2=NCCC2)c1)C1CCCCC1`, the Potency entry is “inactive”.

Turning to `COc1ccccc1/C=C/C=N/NC(=O)CN1CCN(Cc2ccccc2)CC1`, the Potency result was “inactive”.

For the compound `COCCNC(=O)C1CCCN(Cc2ccccc2Cl)CC1` (stereo not drawn), the Potency entry is “inactive”.

Turning to `NC(=S)Nc1c(Cl)cccc1Cl`, the Potency entry was “inactive”.

Regarding `CCN(C(=O)COC(=O)c1sccc1C)c1c(N)n(Cc2ccccc2)c(=O)[nH]c1=O`, the Potency result was “inactive”.

Turning to `COc1ccccc1/C=N/N1CCN(Cc2ccccc2Cl)CC1`, the Potency was 15.8 µM (active).

`Cc1ccc(C2CC(c3cccc(Br)c3)n3nc(N)nc3N2)cc1` (stereo not drawn): the Potency entry is “inactive”.

In the case of `COc1ccc2c(c1)c(=Cc1ccc(N(C)C)cc1)c1cc(-c3ccccc3)[n+](C)n12`, the Potency is 17.8 µM (active).

For the compound `COc1cc(Cl)c(C)cc1NC(=O)CSc1nnc(CN2CCCC2)o1`, the Potency entry is “inactive”.

Take `Cc1c(C)c2c(OCC(=O)N[C@@H](C(=O)O)c3ccccc3)cc3c(c2oc1=O)CCC(C)(C)O3`: the Potency result is “inactive”.

As for `COc1cccc(-c2ccc3c(c2)N(Cc2ccccc2OC)C(=O)C(C)S3)c1` (stereo not drawn), the Potency entry was “inactive”.

`C/C=C/C=C/C(=O)OCC(=O)Nc1ccc(Cl)cc1`: the Potency result was “inactive”.

Turning to `O=C(c1ccc(Br)o1)N(c1ccccn1)C1CCCCC1`, the Potency entry is “inactive”.

`Cc1ccc(S(=O)(=O)N2CCCCC2)cc1NC(=O)CCNC(=O)c1ccccc1`: the Potency result was “inactive”.

Consider `COc1ccc(C2CC(c3ccc(Cl)cc3Cl)Nc3nc(N)nn32)cc1OC` (stereo not drawn), for which the Potency result is “inactive”.

In the case of `CCCCC(=O)NNC(=S)NC(=O)C(c1ccccc1)c1ccccc1`, the Potency result was “inactive”.

Turning to `Cc1ccc(C(C(=O)NC2CCCCC2)N(C(=O)c2csnn2)C2CC2)o1` (stereo not drawn), the Potency result is “inactive”.

`c1ccc(CSc2nnc(-c3ccco3)c(-c3ccco3)n2)cc1`: the Potency is 31.6 µM (active).

In the case of `COC(=O)c1ccc(NC(=O)CSc2nnc(C3CC3)n2C)cc1`, the Potency result is “inactive”.

For `O=c1ccc2cc(S(=O)(=O)NCCCc3ccccc3)ccc2[nH]1`, the Potency result is “inactive”.

For `CC1(C)O[C@@H]2[C@H](O1)[C@@H](COS(=O)(=O)O)O[C@H]2n1ccc(=O)[nH]c1=O`, the Potency entry was “inactive”.

For the compound `Cc1ccc(-c2nnn(CC(=O)N(CCO)C(C(=O)NC(C)(C)C)c3ccncc3)n2)cc1` (stereo not drawn), the Potency result is “inactive”.

For the compound `Cc1cc(C)cc(NC(=O)N2CCC(NC(=O)c3ccc(F)cc3)CC2)c1`, the Potency result is “inactive”.

With `O=S1(=O)CCN(Cc2ccccc2Cl)CC1`, the Potency entry is “inactive”.

In the case of `O=C(Nc1ccccc1-c1nnn(CC(=O)N2CCCc3ccccc32)n1)c1cccc(Cl)c1`, the Potency result was “inactive”.

Take `CCn1cc(/C=C2/SC(=S)NC2=O)c(C)n1`: the Potency entry was “inactive”.

Take `Cc1occc1-c1nnc(SCC(=O)NC2CCCCC2)o1`: the Potency result is “inactive”.

With `O=c1ccc2c(-c3ccccc3S(=O)(=O)O)c3ccc(O)c(O)c3oc-2c1O`, the Potency was 5.01 µM (active).

For the compound `O=C1/C(=C\c2cccnc2)CN(Cc2ccccc2)C/C1=C\c1cccnc1`, the Potency entry was “inactive”.

Turning to `CN(C)c1ccc(CSc2ccccc2)cc1`, the Potency was 8.91 µM (active).

As to `CN(C)/C=C(/C(=O)c1ccc(F)cc1)S(=O)(=O)c1ccc(F)cc1`, the Potency entry is “inactive”.

On to `COc1ccc(C(C#N)=C2C=CC(=NO)c3ccccc32)cc1`, for which the Potency is 12.6 µM (active).

Turning to `CC(C)NC(=O)NCCCCCCS(C)=O` (stereo not drawn), the Potency result is “inactive”.

In the case of `CC1=C(C(=O)Nc2ccccc2)C(c2cccs2)C(C#N)=C(SCC#N)N1` (stereo not drawn), the Potency result was “inactive”.

As to `COCCCNC(=O)c1c(F)c(F)c(F)c(F)c1F`, the Potency entry is “inactive”.

Regarding `O=C(CC[C@H]1O[C@@H](n2ccc(=O)[nH]c2=O)[C@H](O)[C@@H]1O)N[C@H](Cc1ccccc1)C(=O)NCCCN1CCCC1=O`, the Potency result was “inactive”.

For `Cc1coc(C)c1C(=O)CC1(O)C(=O)N(C)c2ccc(Cl)cc21` (stereo not drawn), the Potency result was “inactive”.

Regarding `O=C(NC(=O)c1ccc(Cl)c(Cl)c1)OC1CCS(=O)(=O)C1` (stereo not drawn), the Potency result was “inactive”.

As to `Cc1ccc(-c2nn(C(C)(C)C)c3ncnc(N)c23)cc1`, the Potency result was “inactive”.

In the case of `COc1ccc(C(CNC(=O)c2ccc(OCc3cscn3)cc2)N2CCCC2)cc1` (stereo not drawn), the Potency entry was “inactive”.

As for `CCC(C)C(=O)Nc1ccccc1N1CCN(c2ccc(F)cc2)CC1` (stereo not drawn), the Potency result is “inactive”.

`CCC(=C/c1sc2ccc3ccccc3c2[n+]1C)/C=C1\Sc2ccc3ccccc3c2N1C`: the Potency was 35.5 µM (active).

For `O=C(COC(=O)CNS(=O)(=O)c1ccccc1)NC12CC3CC(CC(C3)C1)C2`, the Potency result was “inactive”.

As for `O=C(Nc1cccnc1Oc1ncnc2cc(Cl)ccc12)c1ccc(F)cc1`, the Potency result was “inactive”.

Regarding `Cc1cccc(C)c1NC(=O)CN1C(=O)C(C)Oc2ccccc21` (stereo not drawn), the Potency entry is “inactive”.

As for `COc1ccc(N2C(=O)/C(=C/c3ccco3)C(=O)NC2=S)cc1`, the Potency is 15.8 µM (active).

For `Cc1ccc(CN2CCN(/N=C/c3ccco3)CC2)c(C)c1`, the Potency entry was “inactive”.

For `COc1ccc(CNC(=O)c2ccc(NS(=O)(=O)c3ccc4[nH]c(=O)[nH]c4c3)cc2)cc1OC`, the Potency entry is “inactive”.

On to `N#Cc1cccc(CSc2nnc(CCCO)n2-c2ccccc2)c1`, for which the Potency result is “inactive”.

For `CCCCN1C(=O)CCC(C(=O)O)C1c1ccc(OC)cc1` (stereo not drawn), the Potency result is “inactive”.

On to `CCOC(=O)CC(SP1(=S)OCC2(CCCCO2)C(C2CCCCO2)O1)C(=O)OCC` (stereo not drawn), for which the Potency result is “inactive”.

As to `Cc1ccc(C2=C/C(=C\c3cccnc3)C(=O)O2)cc1`, the Potency result is “inactive”.

As to `Cc1noc(C)c1S(=O)(=O)N(C)Cc1ccccc1`, the Potency entry was “inactive”.

On to `CC1CCCN(C(=O)Cn2c(=O)oc3ccccc32)C1` (stereo not drawn), for which the Potency entry is “inactive”.

Take `COC(=O)c1ccc2ccccc2c1OC1OC(CO)C(O)C(O)C1NC(C)=O` (stereo not drawn): the Potency result is “inactive”.
